Compounds with a hit are over-represented: about 11% of the library has one in this group of screens.
HP1b binding inh: inhibitors of HP1-beta chromodomain binding to methylated histone tails. AlphaScreen HP1-beta / biotin-H3K9me3 peptide binding. Potency, µM (top dose mostly 114 µM), actives largely listed as inhibitors. hit rate 0.56% among 390,000. P83916; note: nearly all actives have a fitted effect of over 70% in size
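AlphaScreen: HP1-beta (50 nM) preformed 30 min with biotin-H3(1-18)K9me3 peptide (50 nM) in PBS pH 7.4, 0.01% Tween-20. Compound added for 30 min at RT, then streptavidin donor/nickel chelate acceptor beads (10 ug/mL) for 30 min.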
BAZ2B inh: BAZ2B (human) inhibition | Q9UIF8 | AlphaScreen BAZ2B-H3K14Ac peptide displacement | Potency, µM (titrated, usually from 114 µM), actives largely listed as inhibitors | hit rate 4.4% among 360,000 | AID 504333; note: nearly all actives have a fitted effect of over 60% in size
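BAZ2B (50 nM) with biotin-H3(5-23)K14Ac peptide (50 nM) in PBS pH 7.4, 0.01% Tween-20, preformed 30 min, then compound 30 min at room temperature; top concentration 110uM. AlphaScreen streptavidin donor/nickel chelate acceptor beads (10 ug/mL final), 20 min dark, signal read.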
JMJD2A Tudor inh: blocks the human JMJD2A Tudor domain. AlphaScreen JMJD2A-Tudor / H3K4me3 peptide binding. Potency, µM (series often up to 114 µM), actives largely listed as inhibitors. hit rate 4.4% among 390,000; note: nearly all actives have a fitted effect of over 50% in size
Target sequence (O75164 whole entry, looked up, the tested form may be a part): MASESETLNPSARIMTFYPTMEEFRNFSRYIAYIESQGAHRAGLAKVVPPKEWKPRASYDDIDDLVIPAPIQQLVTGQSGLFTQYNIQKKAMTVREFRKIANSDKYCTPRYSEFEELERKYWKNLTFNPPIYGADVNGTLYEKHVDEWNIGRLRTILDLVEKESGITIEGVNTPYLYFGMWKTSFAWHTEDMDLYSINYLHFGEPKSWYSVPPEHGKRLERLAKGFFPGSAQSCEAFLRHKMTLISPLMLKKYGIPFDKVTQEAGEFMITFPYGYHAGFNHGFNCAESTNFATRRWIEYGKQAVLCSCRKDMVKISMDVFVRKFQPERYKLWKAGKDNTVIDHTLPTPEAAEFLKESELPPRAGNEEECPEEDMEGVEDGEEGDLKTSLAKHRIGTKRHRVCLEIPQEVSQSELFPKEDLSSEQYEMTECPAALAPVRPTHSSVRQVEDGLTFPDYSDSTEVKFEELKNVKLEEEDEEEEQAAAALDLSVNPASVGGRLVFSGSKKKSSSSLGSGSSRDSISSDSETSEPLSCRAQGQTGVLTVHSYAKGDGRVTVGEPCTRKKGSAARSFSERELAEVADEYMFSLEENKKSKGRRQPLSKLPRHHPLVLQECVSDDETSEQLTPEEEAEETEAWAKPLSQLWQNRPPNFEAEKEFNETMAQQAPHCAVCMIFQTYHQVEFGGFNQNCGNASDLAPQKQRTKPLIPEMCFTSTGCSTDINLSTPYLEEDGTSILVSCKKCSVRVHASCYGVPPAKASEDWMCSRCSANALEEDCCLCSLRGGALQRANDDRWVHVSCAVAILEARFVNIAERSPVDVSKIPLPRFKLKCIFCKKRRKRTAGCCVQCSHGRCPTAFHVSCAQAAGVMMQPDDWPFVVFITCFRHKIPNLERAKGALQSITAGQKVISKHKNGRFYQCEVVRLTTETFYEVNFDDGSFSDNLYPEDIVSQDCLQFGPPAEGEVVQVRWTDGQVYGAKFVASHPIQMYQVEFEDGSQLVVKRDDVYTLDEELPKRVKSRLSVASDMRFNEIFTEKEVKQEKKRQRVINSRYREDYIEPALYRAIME
G9a block: inhibitors of human histone lysine methyltransferase G9a; AID 504332; G9a H3K9 monomethylation, AlphaScreen, 2 h; hit rate 8.8% among 350,000; Potency, µM (highest dose often 102 µM), usual class: inhibitors; note: nearly all actives have a fitted effect of over 75% in size
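Chemiluminescent proximity detection of H3K9 monomethylation, read after 10 min bead incubation in the dark. Reaction: 20 nM G9a, 500 nM biotin-H3K9 peptide, 20 uM SAM cofactor, 2 h, room temperature, following 15 min enzyme-compound preincubation.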
L3MBTL1 block: inhibitors of human L3MBTL1 | Q9Y468 | AID 485360 | AlphaScreen L3MBTL1–H3K9me1 peptide binding | hit rate 0.66% among 230,000 | Potency, µM (series often up to 57.1 µM), most hits filed as inhibitors; note: nearly all actives have a fitted effect of over 60% in size
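L3MBTL1 (50 nM) pre-complexed 30 min with biotinylated H3(1-15)K9me1 peptide (75 nM), then compounds added for 30 min at room temperature; AlphaScreen streptavidin donor/nickel chelate acceptor beads (10 ug/mL final) read after 30 min dark incubation.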
A number is an active result; – = inactive; ? = inconclusive; · = no result given; [ ] = dose if it differs, or a comment. Calls come from the whole dose curve; as a rule, active = well fitted inhibition curve with a large enough effect; inconclusive = small, poorly fitted or top-dose-only effect; inactive = no such curve, though single readings can be large or run the other way.

SMILES | HP1b binding inh | BAZ2B inh | JMJD2A Tudor inh | G9a block | L3MBTL1 block
Cc1ccc(CNC(=O)c2oc3ccc(S(=O)(=O)N4CCC(C)CC4)cc3c2C)cc1 | – | – | – | – | ·
O=C(Nc1ccc(Oc2ccccc2)cc1)C1CCCO1 (stereo not drawn) | – | – | 100µM | – | –
Cc1nc2nc(SCC(=O)Nc3ccccc3Cl)nn2c(C)c1Cc1ccccc1 | – | – | – | – | ·
O=C(CCC(=O)N1CC2CCCN2c2ccccc21)NCc1ccc(F)cc1 (stereo not drawn) | – | – | ? | – | ·
COc1cccc(Cn2cnc3c2c(=O)n(C)c(=O)n3C)c1 | – | – | – | – | ·
CCN1CCC(Nc2ccnc3cc(Cl)ccc23)CC1 | – | – | – | 31.6µM | –
O=C(C1CC1)N1CCc2cc(Br)cc(S(=O)(=O)NCc3ccccn3)c21 | – | – | 2.8µM | –[12.7 µM] | ·
Cc1ccc(-n2ccnc2SCC(=O)N(CC(C)C)C2CCS(=O)(=O)C2)c(C)c1 (stereo not drawn) | – | – | 20µM | · | –
COc1cc(C(=O)Nc2ccc3oc(-c4ccccc4)nc3c2)cc(OC)c1OC | – | – | – | ? | ·
CCCC(C(=O)O)N1C(=O)/C(=C2\C(=O)N(C)c3ccccc32)SC1=S (stereo not drawn) | – | 45µM | ? | 20µM | –
Cc1cc(C)c(NC(=O)c2c(C)oc3c2C2=NCCN2C=N3)c(C)c1 | – | – | – | – | ·
O=c1c(-c2cccs2)nc2cnc(N3CCNCC3)nc2n1Cc1cccs1 | · | · | · | –[0.501 µM] | ·
CC(=O)N1CCCc2cc(S(=O)(=O)N3CCN(c4ccc(F)cc4)CC3)ccc21 | – | – | – | – | ·
CCCCCOc1ccc2oc(=O)c3c(c2c1)CCCN3C(=O)CN1CCCC(C(=O)OCC)C1 (stereo not drawn) | – | – | – | – | ·
Nc1ccccc1N=Cc1ccc(-c2cccc(Cl)c2)o1 | – | – | – | ? | –
COCC(C)n1c(C)cc(C(=O)CSc2nc(C)c(C)c(C)n2)c1C (stereo not drawn) | – | ? | – | –[12.7 µM] | ·
Cn1cnnc1SCC(=O)NNC(=O)c1ccc(Cl)cc1 | – | – | – | – | –
Cc1ccc(NS(=O)(=O)c2cnc(N)nc2)c(C)c1 | – | – | – | – | ·
CCCOc1cccc(-c2cc(C(=O)NNC(=S)NCC)c3ccccc3n2)c1 | – | – | – | –[12.7 µM] | ·
CN(CC(=O)Nc1ccc(SC(F)F)cc1)C1CCCCC1 | – | – | – | 79.4µM | ·
CCN1CCCC1CNCc1ccccc1OCc1ccc(F)cc1 (stereo not drawn) | – | – | – | 56µM | ·
COc1ccc(NC(=S)N/N=C/c2cccn2Cc2ccc(F)cc2Cl)cc1 | ? | 18µM | 28µM | 22µM | ·
COc1ccc(OC)c(NC(=O)c2c(NCc3ccc(C)o3)sc3c2CCC(C)C3)c1 (stereo not drawn) | ? | ? | 31.6µM | 11.2µM | ·
Clc1cccc(-c2ccc(C3Nc4cccc5cccc(c45)N3)o2)c1 | ? | · | 39.8µM | · | –
COCCN(C(=O)c1cc(Cl)ccn1)c1c(N)n(Cc2ccccc2)c(=O)[nH]c1=O | – | – | – | ? | –
SMILES | HP1b binding inh | BAZ2B inh | JMJD2A Tudor inh | G9a block | L3MBTL1 block
COCC(C)n1c(C)cc(C(=O)CSc2nnc(N)s2)c1C (stereo not drawn) | – | – | – | 6.3µM | ·
CCc1ccc(/C(C)=N/NC(=O)CNC(=O)/C=C/c2ccco2)cc1 | 22µM | · | 22µM | · | ·
O=C(NNc1cccc(Cl)c1)c1cccnc1Cl | – | – | – | 10µM | –
CCOC(=O)N1CCC(NCCNC(=O)c2ccc(Cl)cc2)CC1 | – | ? | 2.8µM | 6.3µM | –
Clc1cccc(OCCn2ccnc2)c1 | – | – | – | · | –
Cc1ccccc1NN=Nc1nc2c([nH]1)c(=O)n(C)c(=O)n2C | ? | – | ? | 4µM | –
Cc1cc(N2CCCCC2)nc2ccc(NC(=O)/C=C/c3ccc(OC(C)C)cc3)cc12 | – | – | – | – | ·
COc1ccccc1NC(=O)N1CC(=O)Nc2sc3c(c2C1c1ccccc1)CCCC3 (stereo not drawn) | – | ? | – | – | ·
COc1cccc([C@H]2Nc3ccc(S(=O)(=O)Nc4cc(C)ccc4C)cc3[C@H]3C=CC[C@H]32)c1 | – | – | – | 13µM | ·
CCOc1ccc(-c2cc3c(=O)n(CC(=O)Nc4cc(F)ccc4C)ccn3n2)cc1 | – | – | – | –[12.7 µM] | ·
COc1ccc(C(=S)N2CCOCC2)cc1OC(=O)c1ccccc1Cl | ? | – | ? | 11µM | ·
Cc1ccc(S(=O)(=O)N2CCN(C)CC2)c(C)c1 | – | – | – | – | ·
Cc1cc2nc3c(=O)[nH]c(=O)[nH]c3nc2c([N+](=O)[O-])c1N | ? | 50.1µM | 44.7µM | 31.6µM | ?
O=C(NC(=O)N1CCCC1)c1csnn1 | – | – | – | 56µM | ·
Nc1nn2c(-c3ccccc3)cc(=O)[nH]c2c1N=Nc1ccc(O)cc1 | ? | ? | – | ? | ?
COc1ccc(CCn2c3c(c(=O)[nH]c2=S)CN(CC(C)C)CN3)cc1OC | – | · | – | · | ·
C=CCOC(=O)c1ccc(-n2cnc(C)n2)nc1 | – | – | – | – | –
O=C(C1CCN(S(=O)(=O)Cc2ccccc2)CC1)N1CCN(c2ccccc2F)CC1 | – | – | – | ? | ·
c1n[nH]c(NC2=NCCC2)n1 | – | 14.1µM | 44.7µM | – | ?
CCN(CC)c1ccc(NC(=O)C2CCN(c3nnc(-n4cccc4)s3)CC2)c(C)c1 | – | – | – | 4µM | ·
CN1C=CC=C/C1=C1\SC(=S)N(C2CCCCC2)C1=O | – | 40µM | 40µM | 16µM | –
O=C(CNCc1cccc2ccccc12)Nc1ccccc1[N+](=O)[O-] | ? | ? | ? | 50µM | ?
NNc1ncnc2scc(-c3ccc(Cl)cc3)c12 | – | 71µM | – | – | –
O=C(O)COc1cccc(/C=C2/SC(=S)N(Cc3ccccc3)C2=O)c1 | – | ? | 50µM | 45µM | ·
Cc1ccc(NC2=C(c3ccc(C(F)(F)F)cc3)C(=O)c3ccccc32)cc1C | – | 56µM | 56µM | 2.8µM | ·
C/C(CC(=O)NCc1ccccc1)=N\NC(N)=S | – | – | ? | 3.16µM | ·
CCOc1ccc2nc(N3CCCC(C(=O)NCCCN4C(C)CCCC4C)C3)sc2c1 (stereo not drawn) | – | ? | – | 40µM | ·
c1ccc(Nc2nc(N3CCNCC3)nc(N3CCOCC3)n2)cc1 | – | – | – | – | –
O=C(N/N=C/c1sc(=O)n(Cc2ccc(Br)cc2)c1Cl)c1ccco1 | – | 89µM | ? | –[0.0925 µM] | ·

Bioassay records: PubChem, National Center for Advancing Translational Sciences (NCATS)
